# Hit rate of the full screen: of about 5,500 compounds, about 2,000 (36%) were called active. Not shown: some 18% with an inconclusive outcome. The list shows a part of the results. Unmarked numbers belong to inactive results. No stated cut-off is given here; in the data, active means normalized growth mostly below about 0.91 (no sharp cut-off); inconclusive means no clear call, values can overlap the other calls; inactive means mostly above about 0.92.
# Experiment: chemical genetic growth profiling, strain panel (AID 1159580);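 further: tested at 20 µM; growth read once vehicle control cultures reached saturation at 30 °C; 1 = growth at the plate median or of vehicle wells; lower values mean less growth of the strain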
# Conditions: growth OD
smiles,measurement,setting,value
COc1ccc2ccc(=O)oc2c1CC=C(C)C,normalized growth,"S. cerevisiae deletion strains, locus YJL187C, strain SWE1, active compounds read low",0.937
same,normalized growth,"S. cerevisiae deletion strains, locus YJR043C, strain POL32, active compounds read low",0.538 (active)
same,normalized growth,"S. cerevisiae deletion strains, locus YKL009W, strain mrt4, active compounds read low",0.873 (active)
same,normalized growth,"S. cerevisiae deletion strains, locus YKL068W, active compounds read low",0.898 (active)
same,normalized growth,"S. cerevisiae deletion strains, locus YKL085W, strain MDH1 (second series), active compounds read low",0.916 (active)
same,normalized growth,"S. cerevisiae deletion strains, locus YKL085W, strain MDH1, active compounds read low",0.916 (active)
same,normalized growth,"S. cerevisiae deletion strains, locus YKL160W, strain elf1, active compounds read low",0.912
same,normalized growth,"S. cerevisiae deletion strains, locus YKR001C, strain vps1, active compounds read low",0.589 (active)
same,normalized growth,"S. cerevisiae deletion strains, locus YKR026C, strain gcn3, active compounds read low",0.906 (active)
same,normalized growth,"S. cerevisiae deletion strains, locus YKR091W, strain srl3, active compounds read low",0.926 (active)
same,normalized growth,"S. cerevisiae deletion strains, locus YLL001W, strain dnm1, active compounds read low",0.87 (active)
same,normalized growth,"S. cerevisiae deletion strains, locus YLL026W, active compounds read low",0.857 (active)
same,normalized growth,"S. cerevisiae deletion strains, locus YLL041C, strain sdh2, active compounds read low",0.945
same,normalized growth,"S. cerevisiae deletion strains, locus YLR027C, strain aat2, active compounds read low",0.845 (active)
same,normalized growth,"S. cerevisiae deletion strains, locus YLR039C, strain RIC1, active compounds read low",0.438 (active)
same,normalized growth,"S. cerevisiae deletion strains, locus YLR058C, strain SHM2, active compounds read low",0.794 (active)
same,normalized growth,"S. cerevisiae deletion strains, locus YLR102C, strain apc9, active compounds read low",0.891 (active)
same,normalized growth,"S. cerevisiae deletion strains, locus YLR221C, strain rsa3, active compounds read low",0.871 (active)
same,normalized growth,"S. cerevisiae deletion strains, locus YLR258W, strain gsy2, active compounds read low",0.848 (active)
same,normalized growth,"S. cerevisiae deletion strains, locus YLR262C, strain YPT6 (second series), active compounds read low",0.642 (active)
same,normalized growth,"S. cerevisiae deletion strains, locus YLR262C, strain YPT6, active compounds read low",0.476 (active)
same,normalized growth,"S. cerevisiae deletion strains, locus YLR268W, strain sec22, active compounds read low",0.723 (active)
same,normalized growth,"S. cerevisiae deletion strains, locus YLR320W, strain mms22, active compounds read low",0.607 (active)
same,normalized growth,"S. cerevisiae deletion strains, locus YLR330W, strain CHS5, active compounds read low",0.658 (active)
same,normalized growth,"S. cerevisiae deletion strains, locus YLR342W, strain FKS1 (second series), active compounds read low",0.705 (active)
same,normalized growth,"S. cerevisiae deletion strains, locus YLR342W, strain FKS1, active compounds read low",0.923
same,normalized growth,"S. cerevisiae deletion strains, locus YLR357W, strain rsc2, active compounds read low",0.761 (active)
same,normalized growth,"S. cerevisiae deletion strains, locus YLR370C, strain arc18, active compounds read low",0.899 (active)
same,normalized growth,"S. cerevisiae deletion strains, locus YLR371W, strain rom2, active compounds read low",0.889 (active)
same,normalized growth,"S. cerevisiae deletion strains, locus YLR384C, strain iki3, active compounds read low",0.957
same,normalized growth,"S. cerevisiae deletion strains, locus YLR418C, strain cdc73, active compounds read low",0.492 (active)
same,normalized growth,"S. cerevisiae deletion strains, locus YML016C, strain PPZ1, active compounds read low",0.926
same,normalized growth,"S. cerevisiae deletion strains, locus YML032C, strain rad52, active compounds read low",0.779 (active)
same,normalized growth,"S. cerevisiae deletion strains, locus YML120C, strain ndi1, active compounds read low",0.822 (active)
same,normalized growth,"S. cerevisiae deletion strains, locus YML124C, strain tub3, active compounds read low",0.859 (active)
same,normalized growth,"S. cerevisiae deletion strains, locus YMR058W, strain fet3, active compounds read low",0.89 (active)
same,normalized growth,"S. cerevisiae deletion strains, locus YMR078C, strain ctf18, active compounds read low",0.891 (active)
same,normalized growth,"S. cerevisiae deletion strains, locus YMR125W, strain sto1, active compounds read low",0.81 (active)
same,normalized growth,"S. cerevisiae deletion strains, locus YMR129W, active compounds read low",0.904 (active)
same,normalized growth,"S. cerevisiae deletion strains, locus YMR205C, strain PFK2, active compounds read low",0.659 (active)
same,normalized growth,"S. cerevisiae deletion strains, locus YMR223W, strain ubp8, active compounds read low",0.797 (active)
same,normalized growth,"S. cerevisiae deletion strains, locus YMR231W, strain pep5, active compounds read low",0.935
same,normalized growth,"S. cerevisiae deletion strains, locus YMR263W, strain SAP30, active compounds read low",0.826 (active)
same,normalized growth,"S. cerevisiae deletion strains, locus YMR307W, strain GAS1, active compounds read low",0.706
same,normalized growth,"S. cerevisiae deletion strains, locus YNL067W, strain RPL9B, active compounds read low",0.762 (active)
same,normalized growth,"S. cerevisiae deletion strains, locus YNL071W, strain lat1, active compounds read low",0.672 (active)
same,normalized growth,"S. cerevisiae deletion strains, locus YNL153C, strain GIM3, active compounds read low",0.713 (active)
same,normalized growth,"S. cerevisiae deletion strains, locus YNL209W, strain ssb2, active compounds read low",0.958
same,normalized growth,"S. cerevisiae deletion strains, locus YNL233W, strain BNI4, active compounds read low",0.567 (active)
same,normalized growth,"S. cerevisiae deletion strains, locus YNL248C, strain rpa49, active compounds read low",0.971
same,normalized growth,"S. cerevisiae deletion strains, locus YNL250W, strain rad50, active compounds read low",0.918
same,normalized growth,"S. cerevisiae deletion strains, locus YNL271C, strain bni1, active compounds read low",0.907 (active)
same,normalized growth,"S. cerevisiae deletion strains, locus YNL298W, strain CLA4, active compounds read low",0.829 (active)
same,normalized growth,"S. cerevisiae deletion strains, locus YNL307C, strain MCK1, active compounds read low",0.381 (active)
same,normalized growth,"S. cerevisiae deletion strains, locus YNL322C, strain KRE1 (second series), active compounds read low",0.807 (active)
same,normalized growth,"S. cerevisiae deletion strains, locus YNL322C, strain KRE1, active compounds read low",0.804 (active)
same,normalized growth,"S. cerevisiae deletion strains, locus YNR049C, strain mso1, active compounds read low",0.914 (active)
same,normalized growth,"S. cerevisiae deletion strains, locus YNR052C, strain pop2, active compounds read low",0.909 (active)
same,normalized growth,"S. cerevisiae deletion strains, locus YOL012C, strain htz1",0.768
same,normalized growth,"S. cerevisiae deletion strains, locus YOL147C, strain pex11, active compounds read low",0.726 (active)
same,normalized growth,"S. cerevisiae deletion strains, locus YOR001W, strain rrp6, active compounds read low",0.889 (active)
same,normalized growth,"S. cerevisiae deletion strains, locus YOR061W, strain CKA2, active compounds read low",0.929
same,normalized growth,"S. cerevisiae deletion strains, locus YOR069W, strain VPS5, active compounds read low",0.89 (active)
same,normalized growth,"S. cerevisiae deletion strains, locus YOR070C, strain gyp1, active compounds read low",0.917 (active)
same,normalized growth,"S. cerevisiae deletion strains, locus YOR080W, strain dia2, active compounds read low",0.93
same,normalized growth,"S. cerevisiae deletion strains, locus YOR083W, strain WHI5, active compounds read low",0.895
same,normalized growth,"S. cerevisiae deletion strains, locus YOR106W, strain vam3, active compounds read low",0.917
same,normalized growth,"S. cerevisiae deletion strains, locus YOR136W, strain idh2, active compounds read low",0.911 (active)
same,normalized growth,"S. cerevisiae deletion strains, locus YOR144C, strain elg1, active compounds read low",0.855 (active)
same,normalized growth,"S. cerevisiae deletion strains, locus YOR184W, strain ser1, active compounds read low",0.481 (active)
same,normalized growth,"S. cerevisiae deletion strains, locus YOR265W, strain rbl2, active compounds read low",0.921 (active)
same,normalized growth,"S. cerevisiae deletion strains, locus YOR270C, strain vph1, active compounds read low",0.532 (active)
same,normalized growth,"S. cerevisiae deletion strains, locus YOR290C, strain snf2, active compounds read low",0.712 (active)
same,normalized growth,"S. cerevisiae deletion strains, locus YOR316C, strain cot1, active compounds read low",0.864 (active)
same,normalized growth,"S. cerevisiae deletion strains, locus YPL051W, strain arl3, active compounds read low",0.931
same,normalized growth,"S. cerevisiae deletion strains, locus YPL078C, strain atp4, active compounds read low",0.845 (active)
same,normalized growth,"S. cerevisiae deletion strains, locus YPL106C, strain sse1, active compounds read low",0.917
same,normalized growth,"S. cerevisiae deletion strains, locus YPL240C, strain hsp82, active compounds read low",0.96
same,normalized growth,"S. cerevisiae deletion strains, locus YPR119W, strain clb2, active compounds read low",0.888 (active)
same,normalized growth,"S. cerevisiae deletion strains, locus YPR141C, strain kar3, active compounds read low",0.937
same,normalized growth,"S. cerevisiae deletion strains, locus YPR163C, strain tif3, active compounds read low",0.796 (active)
same,normalized growth,"S. cerevisiae deletion strains, locus YPR167C, strain met16, active compounds read low",0.799 (active)
same,normalized growth,"S. cerevisiae deletion strains, strain wtn01, active compounds read low",0.843 (active)
same,normalized growth,"S. cerevisiae strains, strain wild type, active compounds read low",0.798 (active)
